Assay results taken from PubChem BioAssay AID2685 (National Center for Advancing Translational Sciences (NCATS), 2010).
In all, about 320,000 compounds went through this assay and about 2,100 (0.66%) were called active. About 53% were inconclusive and are not listed. Calls come from the whole dose curve; as a rule, active = well fitted inhibition curve with a large enough effect in the signal ratio, with a control signal flat (not every such curve was filed as active); inconclusive = small, poorly fitted or top-dose-only effect, or effect the other way, or a change in a side signal; inactive = flat fitted curve, though single readings scatter; the % refers to the signal ratio. What follows is part of a selection rich in actives, with near analogues and random picks from the rest.

Experiment: qHTS Assay for Lipid Storage Modulators in Drosophila S3 Cells;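 for cell number change: cells counted by Cell Tracker Red CMTPX staining in the red channel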
Conditions: BODIPY lipid droplet fluorescence, 18-24 h, cells fed with added oleic acid; cell number change: measured here: cell count max response; series mostly up to 46.1 µM
Method in brief: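 Laser-scanning cytometry quantifies lipid droplet accumulation (500–530 nm total intensity; droplet/cell object ratio) in oleic acid-fed (400 uM added) Drosophila S3 cells treated with a concentration series. 20 uM Triacsin C defined 100% inhibition.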
Potency is the fitted concentration of half-maximal effect.

Compound | Potency | cell number change [%] | outcome
COc1ccc(Cl)cc1NC(=O)Nc1ccccc1C(N)=O | inactive | 14.7 | 
CC1(C)c2[nH]c3ccccc3c2C[C@H]2C(=O)N(CCCO)CC(=O)N21 | inactive | 7.32 | 
Cn1nc(C(=O)Nc2nc(-c3ccccn3)cs2)c2ccccc2c1=O | inactive | -20.7 | 
CCOC(=O)CNC(=O)N1CCCC(CNS(=O)(=O)c2cccs2)C1 (centres undefined) | inactive | 11.3 | 
CC(NC(=O)C1CCCN1S(=O)(=O)c1ccccc1)c1ccccc1 (centres undefined) | inactive | 4.49 | 
COc1ccc(S(=O)(=O)Oc2ccc(C(=S)N3CCOCC3)cc2OC)cc1 | inactive | -13.8 | 
COc1ccc(NC(=O)CCC(=O)N/N=C/c2cccnc2)cc1 | inactive | 1.18 | 
COC(=O)[C@@H](NC(=O)Nc1cccc(OC)c1)C(C)C | inactive | -18 | 
C=CCC(NCc1ccco1)c1ccc(OC)cc1 (centres undefined) | inactive | -21.6 | 
CN1CCN(CC(=O)Nc2nc(-c3c[nH]c4ccccc34)cs2)CC1 | inactive | -11.4 | 
COC(=O)c1sccc1NC(=O)CC1C(=O)NCCN1C(=O)c1c(F)cccc1Cl (centres undefined) | inactive | 12.2 | 
C=CCN1C(=O)/C(=C\c2ccc(Cl)cc2)N=C1SCC(=O)NC1CCCCC1 | inactive | 1.87 | 
O=C(O)/C(=C\C(=O)c1ccccc1)Nc1ccccc1 | inactive | 1.05 | 
CSc1nnc(N2C(=O)C(O)=C(C(=O)c3ccco3)C2c2ccc(F)cc2)s1 (centres undefined) | inactive | -4.48 | 
CC(=O)Nc1ccc(Nc2nnc(-c3ccc(O)cc3)c3ccccc23)cc1 | inactive | 9.07 | 
CC1Sc2ccc(S(=O)(=O)NCCc3ccc(S(N)(=O)=O)cc3)cc2NC1=O (centres undefined) | 2.59 µM (active) | -0.885 | 
CC(C)NC(=O)[C@]1(C)CCC[C@@]2(C)C3CC[C@@]4(C)C[C@]3(CCC21)CC4=O (some centres undefined) | inactive | -16.5 | 
Cc1nnc(SCC(=O)N2CCN(S(=O)(=O)c3ccc(Cl)cc3)CC2)n(N)c1=O | inactive | -9.35 | 
CC(NC(=O)c1ccccc1F)c1nnc(SCC(=O)N2CCN(c3ccccc3)CC2)n1C (centres undefined) | 0.82 µM (active) | -26.5 | 
CCn1cnc2c1c(=O)n(CC(=O)OC(C)C(N)=O)c(=O)n2Cc1ccccc1 (centres undefined) | inactive | 10.8 | 
Cc1ccc(C(=O)Nc2ccc(C(=O)N/N=C/c3cccnc3)cc2)cc1 | inactive | 17.5 | 
O=C(N/N=C/c1cccc([N+](=O)[O-])c1)c1ccc2c(c1)OCCO2 | inactive | 23.7 | 
CCOc1ccc(NC(=O)[C@@H](NC(=O)c2ccco2)C(C)C)cc1 | inactive | 4.17 | 

Compound | Potency | cell number change [%] | outcome
COc1ccc(N2CCN(CC(O)COc3ccc4c(c3)CCC4)CC2)cc1 (centres undefined) | inactive | 10.4 | 
Cc1c(CC(=O)N2CCC(C(N)=O)CC2)c(=O)oc2cc3c(cc12)CCC1(CCCCC1)O3 | 13 µM (active) | -23.7 | 
CC(NC(=O)c1cc(S(=O)(=O)N2CCCC2)ccc1Cl)c1ccccn1 (centres undefined) | inactive | 12.8 | 
Cc1ccc(/C=N/NC(=O)c2nnn(-c3nonc3N)c2-c2ccccc2)o1 | inactive | 4.2 | 
COC(=O)c1ccc(CSc2nc3ccc(S(=O)(=O)N4CCOCC4)cc3[nH]2)cc1 | inactive | 1.16 | 
Cc1ccc(S(=O)(=O)CCC(=O)Nc2nc(C(C)(C)C)cs2)cc1 | 23.1 µM (active) | -1.15 | 
O=C(NCCCCO)c1ccc2c3c(cccc13)CC2 | inactive | -6.57 | 
COc1ccc(OC)c(CCNC(=O)CCCc2nnc3n(C)c(=O)c4sccc4n23)c1 | 7.31 µM (active) | -24.6 | 
CCOC(=O)CN1C(=O)C2(OCCCO2)c2ccccc21 | 23.1 µM (active) |  | 
Cc1c(C(=O)N2CCN(C(=O)c3ccccc3)CC2)oc2ccc(F)cc12 | 1.84 µM (active) | -15.5 | 
CCC(C)NC(=O)C(Cc1ccccc1)NS(=O)(=O)c1ccc2c(c1)CCC(=O)N2 (centres undefined) | 20.6 µM (active) | 1.42 | 
CC(C)c1nc2ccc(C(=O)O)cc2[nH]1 | 23.1 µM (active) | -0.0603 | 
CCc1nc(SCC(=O)NCc2ccco2)c2c(=O)n(C)c(=O)n(C)c2n1 | inactive |  | 
CC(C)=CCN1CCN(Cc2cnc(-c3ccccc3)s2)CC1CCO (centres undefined) | inactive | -2.03 | 
O=C(N/N=C/c1ccccc1C(=O)O)c1cccc(S(=O)(=O)N2CCOCC2)c1 | inactive | 10.2 | 
COc1cccc(C(=O)Nc2cccc(OC(C)=O)c2)c1 | inactive | -9.37 | 
CCOC(=O)c1csc(NC(=O)c2cccs2)n1 | 20.6 µM (active) | -11.6 | 
CC(=O)N1CCc2cc(Br)cc(S(=O)(=O)N3CCCCC3)c21 | inactive | -26.2 | 
CCCS(=O)(=O)c1nc(S(=O)(=O)c2ccc(C)cc2)c(N2CCN(C)CC2)s1 | inactive |  | 
Cc1ncsc1C(=O)NCc1ccc(N2CCCC2=O)cc1 | 2.59 µM (active) |  | 
CC(=O)c1cccc(NC(=O)c2sc(Cl)nc2C)c1 | inactive | 12.6 | 
Cc1ccc(N(CC(=O)NC2CCCCC2C)S(=O)(=O)c2c(C)noc2C)cc1 (centres undefined) | inactive | 1.18 | 
CCSc1nc2ccccc2n1CCC(=O)O | inactive |  | 

Compound | Potency | cell number change [%] | outcome
CCSc1nnc2c(n1)[nH]c1c(C)cccc12 | 20.6 µM (active) | -28.9 | 
COc1cc(OC)c(OC)cc1/C=N/n1c(C)nc2ccccc2c1=O | inactive | 16.2 | 
O=C(CCN1CCCCC1)Nc1cccc(Cl)c1 | 25.9 µM (active) | -28.1 | 
CCC(CC)c1nnc(NC(=O)CN2C(=O)NC3(CCCC3)C2=O)s1 |  | 9 | inactive [at 0.369 µM]
N#Cc1ccc(C[C@@H](NS(=O)(=O)c2ccc(C(=O)O)cc2)C(=O)O)cc1 | inactive | 17.7 | 
O=C(c1nc2ccccn2c1CNCCCn1ncc2ccccc21)N1CCOCC1 | inactive | 25.5 | 
Cc1ccc2c(N)c(C(=O)N(c3ccccc3)c3ccccc3)sc2n1 | inactive | 1.13 | 
CC(=O)/C(=N/Nc1ccc(Br)cc1)Sc1cccc2cccnc12 | inactive | -2.71 | 
CCOC(=O)C1C(=O)Nc2nc(C)nn2C1c1ccccc1 (centres undefined) | inactive |  | 
Cc1c(NC(=O)CSc2ccccc2C(=O)Nc2cccnc2)c(=O)n(-c2ccccc2)n1C | inactive | 13.8 | 
COc1cc2c(cc1OC)C(C(=O)NCc1cccnc1)C(c1cccnc1)N(C)C2=O (centres undefined) | inactive | -0.81 | 
Cc1ccc(C(CNC(=O)Nc2cccc(C)c2)N2CCN(C)CC2)cc1 (centres undefined) | inactive | -5.52 | 
COc1ccccc1CN1CC(C(=O)NCc2cc(C(C)C)no2)CCC1=O (centres undefined) | inactive | 1.05 | 
COc1ccc(S(=O)(=O)N(C)CC(=O)Nc2ccc3c(c2)OCO3)cc1 | inactive | -1.44 | 
CC(=O)c1cccc(NC(=O)Nc2ccc(C(=O)N3CCCC3)cc2)c1 | inactive | 14.3 | 
CSc1nnc(N2C(=O)C(O)=C(C(=O)c3ccco3)C2c2cccc(Cl)c2)s1 (centres undefined) | inactive |  | 
CCC1CN(C(=O)N2CCC(C(=O)NCc3ccc(C)o3)CC2)c2ccccc2O1 (centres undefined) | inactive |  | 
Cc1nc(=O)c(-c2ccccc2)c(C)n1-c1ccc(O)cc1 | inactive | 0.899 | 
O=C(Nc1cccc(-n2cnnn2)c1)c1cccs1 | inactive | -3.63 | 
CC(C)CC(NC(N)=O)C(=O)NCc1ccc(Cl)cc1 (centres undefined) | inactive | 6.23 | 
CSc1nc(SCC(=O)NC(c2ccccc2)c2ccccc2)c2c3c(sc2n1)CN(C)CC3 | inactive | 7.96 | 
Cc1ccc(S(=O)(=O)NCC(=O)NCC(=O)N2CCC(C)CC2)cc1 | inactive | 27.4 | 
O=C(O)CCc1ccc(-c2ccc(Br)cc2)n1Cc1ccco1 | 6.51 µM (active) | -8.78 | 

Compound | Potency | cell number change [%] | outcome
COc1cccc(-c2nc(CS(=O)(=O)CC(=O)NCc3ccccc3)c(C)o2)c1 | inactive | 1.69 | 
O=[N+]([O-])c1ccc(-c2ccc(S(=O)(=O)N3CCOCC3)cc2)cc1 | inactive | -1.81 | 
CCS(=O)(=O)N1CCN(S(=O)(=O)c2ccc3ccccc3c2)CC1 | inactive | 16.6 | 
COc1ccccc1NC(=O)CCc1c(C)[nH]c(=O)c(C#N)c1C | inactive | 16.5 | 
Cc1ccc(OCc2nnc(NC(=O)OCC(C)C)s2)cc1 | 18.4 µM (active) | 0.0966 | 
COc1ccc(Cl)cc1NC(=O)COC(=O)CCNC(C)=O | inactive | 0.288 | 
Oc1ccc(/C=N/Nc2ccnc3cc(Cl)ccc23)c(O)c1 | 29.1 µM (active) | -19.7 | 
Cc1cc(C)cc(NC(=O)c2ccc([N+](=O)[O-])o2)c1 | inactive | -11.8 | 
CSc1ccc(Cl)c(C(=O)N2CCOc3ccccc32)c1 | inactive | -26.8 | 
CC(=O)NCCc1nc2cc(NC(=O)c3cccc([N+](=O)[O-])c3)ccc2n1C | inactive |  | 
Cc1cc(C)c(C#N)c(OCC(=O)Nc2ccccc2)n1 | inactive | 11.6 | 
COC(=O)CCN(C(=O)c1cccc(OC(C)=O)c1)c1ccccn1 | 25.9 µM (active) | -22.7 | 
Cc1ccc(S(=O)(=O)N2CCCCC2)cc1NC(=O)COC(=O)Cc1c(F)cccc1Cl | inactive | 10 | 
O=C(/C=C\c1ccc(-c2cccc([N+](=O)[O-])c2)o1)N1CCOCC1 | inactive | 1.96 | 
Cc1ccnc(NC(=O)c2ccc(Cl)s2)c1 | inactive |  | 
Nc1nc(-c2ccccc2)cn1/N=C/c1ccccc1 | inactive | 9.59 | 
Cc1ccc(C(=O)Nc2cc3c(cc2N2CCCCC2)n(C)c(=O)n3C)cc1 | inactive | -8.73 | 
O=C(NCc1ccccc1)c1cc(-c2cccc(O)c2)on1 | inactive | 9.36 | 
O=C(OC1CCOC1=O)c1cc(-c2cccc(Br)c2)nc2ccccc12 (centres undefined) | inactive | 21.7 | 
CCC(=O)NC1(C(F)(F)F)C(=O)Nc2c1c(=O)n(C)c(=O)n2C (centres undefined) | inactive | 7.51 | 
O=C(/C=C/c1cccc([N+](=O)[O-])c1)Nc1ccc(NC(=O)c2cccs2)cc1 | inactive | 5.37 | 
COc1ccc2c(c1)C(=O)N(c1ccc(C)cc1)C(=O)C2 | inactive | 11.1 | 
Cc1nccc2[nH]c(=O)c(C(=O)NC3CCCCC3C)cc12 (centres undefined) | inactive | 3.44 | 
